Compounds with a hit are over-represented: about 2.4% of the library has one in this group of screens.
D2 ag-1 – HTS Assay for Allosteric Agonists of the Human D2 Dopamine Receptor: Primary Screen for Agonists. 0.53% of 340,000 active. HEK293 T-REx D2 cells, calcium flux agonist mode. activation, % at 2 µM;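 active = activation over 3 SD above normal in the single-dose calcium agonist read, cut at about 30% in these data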; also: 0% is about no effect
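Tetracycline-induced HEK293 T-REx cells with force-coupled D2 receptor, plated overnight at 30 C, loaded with no-wash calcium dye. After a 10 s baseline, compound was pin-added and calcium flux read kinetically for 180 s; calcium rises flagged agonists.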
D2 PAM-1 – Beta-Arrestin HTS for Positive Allosteric Modulators of the Human D2 Dopamine Receptor: Potentiators | D(2) dopamine receptor (Homo sapiens), P14416 | DiscoveRx D2 beta-arrestin cells, luminescence, 90 min; 100% = 57 uM dopamine signal | potentiation, % (no concentration beside the values) | 0.23% of 360,000 active | AID 624464, 2012; in the data active = potentiation above about 50%; inconclusive = mostly about 30% to 49%
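D2 cells co-treated with compound plus 50 nM dopamine (EC20) for 90 min at 37 deg C to detect potentiation. Beta-arrestin recruitment was read as enzyme-fragment luminescence after 1 h at ambient temperature. Full response was set by 57 uM dopamine.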
D2 ag-2 – Beta-Arrestin HTS for Positive Allosteric Modulators of the Human D2 Dopamine Receptor: Agonists; DiscoveRx PathHunter D2 beta-arrestin, luminescence, 90 min; 100% = 57 uM dopamine signal; 0.084% of 360,000 active; AID 624465, 2012; activation, % (concentration not given with the values); in the data active = activation above about 40%; inconclusive = between about 15% and that limit
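Agonist mode: compounds alone added to overnight-plated D2 PathHunter cells for 90 min at 37 C, with 57 uM final dopamine (EC100) defining full response. Beta-arrestin recruitment detected by chemiluminescent reagent, read after 1 h at ambient temperature.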
D2 PAM-2 – HTS Assay for Positive Allosteric Modulators of the Human D2 Dopamine Receptor: Primary Screen for Potentiators; D(2) dopamine receptor (Homo sapiens), P14416; HEK293 T-REx D2, calcium flux, EC20 dopamine potentiation; potentiation, % at 10 µM; 0.34% of 340,000 active; AID 485347, 2010;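 active = potentiation over 3 SD above the plate norm, cut at about 30% in these data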; also: 0% is about no effect
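Potentiation of an EC20 dopamine calcium response is measured in a force-coupled, tetracycline-inducible Hek293 Trex D2 line. Compound-only kinetic reads over 180 s flag agonists before dopamine addition.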
D2 antagonist – HTS Assay for Allosteric Antagonists of the Human D2 Dopamine Receptor: Primary Screen for Antagonists | D(2) dopamine receptor (Homo sapiens), P14416 | HEK293 TREx D2 cells, calcium flux, dopamine EC80 | inhibition, % at 10 µM | 2% of 340,000 active; in the data active = inhibition above about 30%; inactive = below that, where a call was filed; also: 0% is about no effect
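Calcium mobilization kinetics were recorded at 1 s intervals in tetracycline-induced HEK293 T-REx D2 cells, first for 180 s after compound addition and then 180 s after EC80 dopamine.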
D3 ag – qHTS of D3 Dopamine Receptor Agonist: D3 Dopamine Receptor B-arrestin Agonist Confirmatory Assay; shares compounds with D2 ag-1; DiscoveRx D3 beta-arrestin cells, luminescence, 90 min; Potency, µM (doses to about 76.9 µM), for the others: at the highest dose activation, most hits filed as activators; 4% of 2,300 active;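 also: potency is read from the fitted curve at half-maximal effect; 100% = dopamine control response; nearly all actives have a fitted effect of over 70% in size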
Target sequence (P35462 whole entry, looked up): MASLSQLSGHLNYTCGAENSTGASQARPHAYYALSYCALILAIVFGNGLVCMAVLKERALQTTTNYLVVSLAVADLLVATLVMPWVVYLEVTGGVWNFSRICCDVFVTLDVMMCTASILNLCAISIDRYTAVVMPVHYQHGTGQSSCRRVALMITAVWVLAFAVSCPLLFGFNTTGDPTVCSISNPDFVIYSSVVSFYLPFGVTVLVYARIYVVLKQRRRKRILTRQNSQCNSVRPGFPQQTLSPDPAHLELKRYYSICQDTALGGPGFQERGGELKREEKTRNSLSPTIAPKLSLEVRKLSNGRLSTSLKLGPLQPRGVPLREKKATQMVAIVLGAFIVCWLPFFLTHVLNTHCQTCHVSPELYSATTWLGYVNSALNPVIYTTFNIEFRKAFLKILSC
D2 ag-3 – qHTS of D3 Dopamine Receptor Agonist: D2 Dopamine Receptor B-arrestin Agonist Counterscreen; shares compounds with D2 ag-1; DiscoveRx PathHunter D2 beta-arrestin, luminescence, 90 min; response scale: percent relative to full dopamine signal; Potency, µM (highest dose often 76.9 µM), inactives show top-dose activation, hits mostly activators; 5.9% of 2,300 active; also: potency is read from the fitted curve at half-maximal effect; % of control where 0% means no effect; nearly all actives have a fitted effect of over 70% in size
Numbers without * were called inactive. Unless noted, calls follow the shape of the dose curve; as a rule, active = well fitted activation curve with a large enough effect; inconclusive = small, poorly fitted or top-dose-only effect; inactive = flat fitted curve, though single readings scatter.

Nc1ccc(N2CCN(CCCCN3C(=O)C4CCCN4C3=O)CC2)cc1 (configuration not stated) was read as D2 ag-1 63.1*, D2 PAM-1 -15.6, D2 ag-2 6.1, D2 PAM-2 -17.0, D2 antagonist 42.4*, D3 ag 23.2% and D2 ag-3 15.3%.
For CCCCn1c(N)c(N(CC)C(=O)c2cccc(OCc3ccccc3)c2)c(=O)[nH]c1=O the results were D2 ag-1 -0.4, D2 PAM-1 4.8, D2 ag-2 8.0, D2 PAM-2 -11.7, D2 antagonist 7.9, D3 ag 20.5% and D2 ag-3 -3.0%.
For Cc1ccc(CCNC(=O)CN(c2cc(C)cc(C)c2)S(=O)(=O)c2c(C)noc2C)cc1 the results were D2 ag-1 0.1, D2 PAM-1 -4.0, D2 ag-2 -3.6, D2 PAM-2 -5.4 and D2 antagonist 11.2.
O=C(CN1CCN(c2ccccn2)CC1)Nc1ccc(OCc2ccccc2)cc1 was read as D2 ag-1 12.5, D2 PAM-1 inconclusive, D2 ag-2 41.0*, D2 PAM-2 9.0, D2 antagonist 57.3*, D3 ag -4.7% and D2 ag-3 inconclusive.
Screening C=CCC(=O)NC1CC(C)(C)Cc2c1cnn2-c1ccc(C)cc1 (configuration not stated) returned D2 ag-1 72.1*, D2 PAM-1 0.4, D2 ag-2 4.5, D2 PAM-2 -19.8, D2 antagonist 13.9, D3 ag -8.0% and D2 ag-3 -5.4%.
`O=C(N/N=C/c1ccc(Cl)c([N+](=O)[O-])c1)c1ccc2c(c1)OCCO2` gave D2 PAM-1 -12.4 and D2 ag-2 -4.3.
Screening COc1ccc(/C(C)=N/NC(=O)c2nnn(-c3nonc3N)c2-c2cccs2)cc1 returned D2 ag-1 2.9, D2 PAM-1 -8.6, D2 ag-2 -4.5, D2 PAM-2 15.0, D2 antagonist -8.4, D3 ag 0.3% and D2 ag-3 -3.5%.
`Cc1nnc(NC(=O)CCC2CCCCC2)s1` gave D2 PAM-1 -3.6 and D2 ag-2 -2.7.
`Cc1cc(N2CCN(C)CC2)ccc1NC(=O)c1ccc(-c2ccc(Cl)cc2)o1` gave D2 ag-1 0.6, D2 PAM-1 6.5, D2 ag-2 -0.6, D2 PAM-2 4.8 and D2 antagonist -3.8.
For CCOc1ccccc1CN1CCN(Cc2cc(=O)c3ccccc3[nH]2)CC1CCO (configuration not stated) the results were D2 ag-1 -0.7, D2 PAM-1 -4.4, D2 ag-2 -1.1, D2 PAM-2 -15.3 and D2 antagonist -19.3.
`CCOc1cccc(-c2c(C(=O)N/N=C(\C)c3cccs3)nnn2-c2nonc2N)c1` gave D2 ag-1 18.5, D2 PAM-1 2.0, D2 ag-2 -4.9, D2 PAM-2 8.5, D2 antagonist 15.6, D3 ag -3.5% and D2 ag-3 -3.4%.
For O=C(O)c1ccc2noc(-c3ccccc3)c2c1 the results were D2 ag-1 0.5, D2 PAM-1 -4.0, D2 ag-2 3.0, D2 PAM-2 1.5 and D2 antagonist -11.0.
Screening O=C(CCc1nc2ccccc2c(=O)[nH]1)Nc1ccc(Cl)c(Cl)c1 returned D2 ag-1 70.4*, D2 PAM-1 15.0, D2 ag-2 inconclusive, D2 PAM-2 -22.8, D2 antagonist 54.3*, D3 ag inconclusive and D2 ag-3 inconclusive.
For O=C(C[n+]1cc(-c2ccccc2)n2c1CCC2)Nc1nc(-c2ccc(F)cc2)cs1 the results were D2 ag-1 75.8*, D2 PAM-1 -20.1, D2 ag-2 4.8, D2 PAM-2 -23.1, D2 antagonist 75.6*, D3 ag 23.5% and D2 ag-3 inconclusive.
`COc1ccccc1C(=O)NC(CCSC)C(=O)OCC(=O)N1CCCC1=O` (configuration not stated) gave D2 ag-1 -0.7, D2 PAM-1 -4.6, D2 ag-2 -1.9, D2 PAM-2 -8.3, D2 antagonist -21.3, D3 ag -3.1% and D2 ag-3 -0.6%.
`COc1cc(/C=C/C(=O)O)ccc1OS(=O)(=O)c1c(C)c(C)cc(C)c1C` gave D2 ag-1 0.2, D2 PAM-1 0.3, D2 ag-2 -3.3, D2 PAM-2 6.5 and D2 antagonist -32.7.
Screening O=C(NCC1CCCO1)/C(=C\c1cccc([N+](=O)[O-])c1)NC(=O)c1ccccc1 (configuration not stated) returned D2 ag-1 0.1, D2 PAM-1 -3.3, D2 ag-2 -2.5, D2 PAM-2 -2.1, D2 antagonist 10.5, D3 ag -10.0% and D2 ag-3 -5.2%.
For Cc1cc(=O)oc2c3c(cc(OCC(=O)NCc4ccco4)c12)OC(C)(C)CC3 the results were D2 ag-1 -1.5, D2 PAM-1 -11.0, D2 ag-2 -3.0, D2 PAM-2 -11.1 and D2 antagonist 14.2.
COC(=O)c1c(-c2ccccc2OC)sc2ccccc12 was read as D2 ag-1 -0.2, D2 PAM-1 -5.1, D2 ag-2 -0.6, D2 PAM-2 -2.9, D2 antagonist -7.7, D3 ag -4.7% and D2 ag-3 -1.8%.
Cc1cc(CN2CCN(CC(=O)Nc3cc(Cl)ccc3-n3cncn3)CC2)no1 was read as D2 ag-1 41.3*, D2 PAM-1 7.4, D2 ag-2 1.7, D2 PAM-2 -21.8, D2 antagonist 4.4, D3 ag -6.4% and D2 ag-3 0.3%.
For N#Cc1c(NCCO)nc(NCc2ccccc2)c2c1CCN(Cc1ccccc1)C2 the results were D2 ag-1 -0.5, D2 PAM-1 -1.3, D2 ag-2 0.8, D2 PAM-2 -5.6 and D2 antagonist -15.6.
For COc1cccc2c1cc1c(=O)n(CC(=O)N3CCC(C)CC3)nc(C)n12 the results were D2 PAM-1 12.5, D2 ag-2 inconclusive, D2 PAM-2 -8.9, D3 ag -4.3% and D2 ag-3 inconclusive.
`COC(=O)C1=CN(Cc2ccc(F)cc2)C=C(C(=O)OC)C1c1cc(OC)c(OC)c(OC)c1` gave D2 ag-1 -0.5, D2 PAM-1 -10.1, D2 ag-2 -4.9, D2 PAM-2 -0.6 and D2 antagonist 9.5.

Screening data (PubChem)
